Activity calls are given as the source filed them. Calls follow the shape of the dose curve; as a rule, active = well fitted activation curve with a large enough effect; inconclusive = small, poorly fitted or top-dose-only effect; inactive = flat fitted curve, though single readings scatter.
assay: Cellular Toxicity (caspase-3) HepG2 (AID 654); conditions: HepG2 caspase-3 activation, luminescence; series mostly up to 92.2 µM; caspase-3 activation: at the top concentration;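 as to caspase-3 activation: cells exposed to compound for 16 hours before reading; 0% = DMSO alone and 100% = caspase signal from 100 µM tamoxifen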
Text: NIH Chemical Genomics Center [NCGC]
NIH Molecular Libraries Screening Centers Network [MLSCN]
National Institutes of Environmental Health Sciences [NIEHS]
National Toxicology Program [NTP]
We have developed a 1536-well cell-based assay for quantitative high throughput screening (qHTS) against a number of cell lines to determine in vitro caspase 3/7 of small molecules. This particular assay uses the HepG2 cell line which is derived from human hepatocellular carcinoma.
NCGC Assay Protocol Summary:
The Caspase-Glo 3/7 assay (Promega) is a homogeneous method to measure caspase-3 and caspase-7 activities in cultured cells. The quantitation of caspase 3/7 activity is based on the cleavage of a peptide-aminoluciferin substrate. After caspase cleaves the substrate the free aminoluciferin is liberated and serves as the substrate of luciferase, which generates the light. The luminescent signal is proportional to amount of caspase 3/7 activity present.
Using the Caspase-Glo 3/7 assay, the amount of caspase 3/7 activity was measured in the HepG2 cell line with complete culture medium following compound treatment for 16 hours. The assay was performed in opaque white 1536-well plates. In the screen, tamoxifen and doxorubicin were used as positive controls. Library compounds were measured for their ability to cause the activation of caspase 3/7 in the cell line, as reflected by an increase in luminescence signal, in a concentration-dependent manner. Data were normalized to the controls for basal activity (DMSO only) and 100% stimulation (100 uM tamoxifen). AC50 values were determined from concentration-response data modeled with the standard Hill equation.
qHTS protocol for caspase 3/7 assay in HepG2 cells
[Step] [Parameter] [Value] [Description]
1. Reagent; 5 uL; 1500 HepG2 cells/well
2. Time; 5 hr; 37 °C incubation
4. Controls; 23 nL; Tamoxifen 0.23 uM to 100 uM & Doxorubicin 7.0 pM to 100 uM
5. Time; 16 hr; 37 °C incubation
6. Reagent; 5 uL; Caspase-Glo 3/7 reagent
7. Time; 20 min; Room Temperature
8. Detection; Luminescence; Viewlux plate reader
Keywords: caspase 3/7, apoptosis, HepG2 cell line, luminescence, NTPHTS, NTPHTS_NCGC, NIEHS, EPA, DSSTox, MLSMR, MLSCN, NIH Roadmap, qHTS, NCGC
Potency is read from the fitted curve at half-maximal effect.

| Structure (SMILES) | caspase-3 activation | Potency |
| --- | --- | --- |
| CCCCC1C(=O)N(c2ccccc2)N(c2ccccc2)C1=O | 0.251% (inactive) | – |
| O=c1[nH]cnc2c1ncn2[C@H]1CC[C@@H](CO)O1 | 0.125% (inactive) | – |
| O=c1c(O)c(-c2ccc(O)cc2)oc2cc(O)cc(O)c12 | -1.7% (inactive) | – |
| CC(=O)c1ccc(S(=O)(=O)NC(=O)NC2CCCCC2)cc1 | -0.341% (inactive) | – |
| O=c1cc(-c2ccc(O)cc2)oc2cc(O)cc(O)c12 | -2.37% (inactive) | – |
| CCCNC(=O)NS(=O)(=O)c1ccc(Cl)cc1 | 0.752% (inactive) | – |
| CCn1cc(C(=O)O)c(=O)c2ccc(C)nc21 | -0.262% (inactive) | – |
| O=C(O)Cc1cccc2ccccc12 | 0.313% (inactive) | – |
| O=C1NC(=O)C(c2ccccc2)(c2ccccc2)N1 | 1.01% (inactive) | – |
| CC1=C(/C=C/C(C)=C/C=C/C(C)=C/C(=O)Nc2ccc(O)cc2)C(C)(C)CCC1 | – | 31.6 µM (active) |
| O=c1c(-c2ccc(O)cc2)coc2cc(O)ccc12 | -3.15% (inactive) | – |
| CC/C(=C(\c1ccccc1)c1ccc(OCCN(C)C)cc1)c1ccccc1 | – | 50.1 µM (active) |
| CC(=O)O[C@]1(C(C)=O)CC[C@H]2[C@@H]3C=C(Cl)C4=CC(=O)[C@@H]5C[C@@H]5[C@]4(C)[C@H]3CC[C@@]21C | 0.103% (inactive) | – |
| O=C(O)c1cc(O)c2c(c1)C(=O)c1cccc(O)c1C2=O | -0.813% (inactive) | – |
| CN(C)CCC(c1ccccc1)c1ccccn1 (stereo not given) | -0.162% (inactive) | – |
